Assay outcomes from PubChem.
Shown are actives, neighbours in structure and some others; about 7.2% of the full set was active somewhere.
NPR1 antag: Natriuretic polypeptide receptor (hNpr1) antagonism - Primary qHTS; Potency, µM (titrated, usually from 46.3 µM), hits mostly inhibitors; HEK293 hNpr1 GloSensor cGMP, ANP-stimulated luminescence; 1.6% of 76,000 active; Atrial natriuretic peptide receptor 1 (Homo sapiens), P16066; calls by dose curve; note: nearly all actives have a fitted effect of over 60% in size
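Compound pre-incubated 30 min at room temperature on GloSensor-loaded HEK293 cells stably carrying hNpr1 and the pGS-40F cGMP biosensor. Stimulation uses hNppA at 0.1 nM final; luminescence is taken at baseline and 20 min post-agonist.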
FLuc inh: Firefly luciferase inhibition profiling of diverse chemical library using quantitative high-throughput screening | purified P. pyralis luciferase, luminescence, biochemical | Luciferin 4-monooxygenase (Photinus pyralis), P08659 | 2.5% of 76,000 active | Potency, µM (top dose mostly 115 µM), usual class: inhibitors; note: nearly all actives have a fitted effect of over 65% in size
Target sequence (P08659 whole entry, looked up): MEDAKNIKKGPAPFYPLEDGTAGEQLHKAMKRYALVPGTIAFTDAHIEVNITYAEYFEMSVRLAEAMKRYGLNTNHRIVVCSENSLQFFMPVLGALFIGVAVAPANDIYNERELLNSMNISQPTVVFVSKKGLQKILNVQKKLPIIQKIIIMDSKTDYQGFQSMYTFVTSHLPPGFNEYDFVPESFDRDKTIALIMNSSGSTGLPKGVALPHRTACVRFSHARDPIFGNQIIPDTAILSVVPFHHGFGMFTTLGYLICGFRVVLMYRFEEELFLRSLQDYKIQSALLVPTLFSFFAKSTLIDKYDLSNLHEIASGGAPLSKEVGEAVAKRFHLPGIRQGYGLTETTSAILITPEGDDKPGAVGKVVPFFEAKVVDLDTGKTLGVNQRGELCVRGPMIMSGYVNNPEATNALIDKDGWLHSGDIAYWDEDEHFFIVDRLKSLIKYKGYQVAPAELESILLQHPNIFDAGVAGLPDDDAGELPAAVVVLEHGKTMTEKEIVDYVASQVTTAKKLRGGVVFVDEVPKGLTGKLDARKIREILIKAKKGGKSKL
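Luminescence read by CCD imaging after purified firefly luciferase (10nM final) was added to substrate buffer holding 10uM D-luciferin and 10uM ATP, pH 7.5, pre-dosed with compound.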
SNCA expr inhib: Primary qHTS assay for inhibitors of alpha-synuclein gene (SNCA) expression; HEK-293 SNCA-luciferase knock-in, luminescence, 24 h; Potency, µM (series often up to 57.2 µM), hits mostly inhibitors; 0.17% of 140,000 active; note: nearly all actives have a fitted effect of over 45% in size
3T3 cytotox: Cytotoxic Profiling in NIH 3T3 Cell Line of Diverse Libraries Using Quantitative High-Throughput Screening; NIH 3T3 viability, CellTiter-Glo ATP luminescence, 48-72 h; Potency, µM (doses to about 96.7 µM), most hits filed as inhibitors; 4.3% of 94,000 active; note: nearly all actives have a fitted effect of over 55% in size
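Luminescent ATP readout (CellTiter-Glo, 10 min RT) after 48 or 72 hr compound exposure of NIH 3T3 cells seeded at 400 cells/well in 1536-well format; quantitative HTS.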
HEK cytotox: Cytotoxic Profiling in HEK 293 Cell Line of Diverse Libraries Using Quantitative High-Throughput Screening | HEK 293 viability, ATP luminescence (CellTiter-Glo), 48-72 h | Potency, µM (doses to about 115 µM), usual class: inhibitors | 6.6% of 94,000 active | AID 1345083, 2018; note: nearly all actives have a fitted effect of over 60% in size
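Pintool-delivered compounds were incubated with HEK 293 cells (250 cells/well) at 37 degree Celsius for 48 or 72 hr. ATP-dependent luminescence (CellTiter-Glo) then reported remaining viable cells.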
SNCA viab count: GF-AFC viability counterscreen for inhibitors of alpha-synuclein gene (SNCA) expression | Potency, µM (doses to about 57.1 µM), most hits filed as cytotoxic | 0.12% of 150,000 active | HEK-293-SNCA-luc viability, GF-AFC fluorescence, 24 h; note: nearly all actives have a fitted effect of over 30% in size
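HEK-293-SNCA-luc cells (1500/well) plated 24 h, then exposed 24 h to a dilution series; GF-AFC added 30 min at 37C, fluorescence 405/540 nm; normalised to medium-only and DMSO wells, Hill fit.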
A number is an active result; [ ] = another dose, or the depositor's remark. Unless noted, calls come from the whole dose curve; as a rule, active = well fitted curve in the direction sought with a large enough effect; inconclusive = small, poorly fitted or top-dose-only effect, or another doubt; inactive = no such curve, though single readings can be large; an effect the other way counts as inactive or inconclusive.

Cc1noc(C)c1CN1CCNc2cc(-c3ccccc3)ncc2C1 was read as NPR1 antag inactive, FLuc inh 63µM, SNCA expr inhib inactive, 3T3 cytotox inconclusive, HEK cytotox inconclusive and SNCA viab count inactive.
For COc1cc(F)cc(-c2ncc3c(n2)OCCN(c2cccc(C(F)(F)F)c2)C3=O)c1 the results were NPR1 antag inactive, FLuc inh 3.2µM, SNCA expr inhib inactive, 3T3 cytotox inconclusive, HEK cytotox inactive and SNCA viab count inactive.
CCc1nc(NC(=O)C[C@H]2NC(=O)c3ccccc3NC2=O)sc1C was read as NPR1 antag inactive, FLuc inh inactive, SNCA expr inhib inactive, 3T3 cytotox inconclusive, HEK cytotox inconclusive and SNCA viab count inactive.
For O=C1Cc2c(-c3ccccc3Cl)n[nH]c2CN1CC1CC1 the results were NPR1 antag inactive, FLuc inh inactive, SNCA expr inhib inactive, 3T3 cytotox inconclusive, HEK cytotox inconclusive and SNCA viab count inactive.
CCN1c2cc(C(=O)Nc3cccc(OC(F)(F)F)c3)ccc2C(=O)N2CCCCCC21 (configuration not stated) was read as NPR1 antag inactive, FLuc inh inactive, SNCA expr inhib inconclusive, 3T3 cytotox 28µM, HEK cytotox inconclusive and SNCA viab count inactive[12.5 µM].
Screening O=C1N(Cc2ccc(F)cc2)CCCC12CCN(c1nc3ccccc3o1)C2 (configuration not stated) returned NPR1 antag inactive, FLuc inh inactive, SNCA expr inhib inactive, 3T3 cytotox inconclusive, HEK cytotox inconclusive and SNCA viab count inactive.
Screening COc1ccc(-c2ccc(C(=O)N3CCCC3)c(Cl)c2)nn1 returned 3T3 cytotox 32µM and HEK cytotox inconclusive.
For COc1ccc2nc(C[C@@H]3C[C@@H](C(C)C)[C@H](CNC(=O)[C@@H]4CCCC[C@@H]4C(=O)O)C=C3C)[nH]c2c1 the results were NPR1 antag inactive, FLuc inh inactive, SNCA expr inhib inactive, 3T3 cytotox inactive, HEK cytotox inactive and SNCA viab count inactive.
For CCOC(=O)C1CCCN(C(=O)CC(c2ccc3c(c2)OCO3)c2cn(CC)c3ccccc23)C1 (configuration not stated) the results were NPR1 antag inactive, FLuc inh inactive, SNCA expr inhib inactive, 3T3 cytotox 39.8µM, HEK cytotox inconclusive and SNCA viab count inactive.
For CN(C)C(=O)N1CCC(c2nc(C3CCOC3)n[nH]2)CC1 (configuration not stated) the results were NPR1 antag inactive, FLuc inh inactive, SNCA expr inhib inactive, 3T3 cytotox inactive, HEK cytotox inactive and SNCA viab count inactive.
`COc1ccc(-c2nc3ccccc3o2)cc1NC(=O)c1ccc(-c2ccc(Br)cc2)o1` gave SNCA expr inhib inactive and SNCA viab count inactive.
O=C(NCc1ccccc1)C1CCCN1Cc1ccc(-c2cncnc2)cc1 (configuration not stated) was read as SNCA expr inhib inactive, 3T3 cytotox inactive, HEK cytotox inconclusive and SNCA viab count inactive.
`CCOC(=O)C1(Cc2ccccc2)CCCN(C(=O)c2ccccc2SC)C1` (configuration not stated) gave NPR1 antag inactive, FLuc inh inconclusive, SNCA expr inhib inactive, 3T3 cytotox inconclusive, HEK cytotox 44.7µM and SNCA viab count inactive.
`Cc1ccc(NC(=O)N2CCc3c(C(=O)N(C)C)cccc32)cc1` gave NPR1 antag inactive, FLuc inh 15.8µM, SNCA expr inhib inactive, 3T3 cytotox inconclusive, HEK cytotox inactive and SNCA viab count inactive.
CN1CC(c2ccccc2)CC2(CCN(C(=O)CCCn3ccnc3)CC2)C1 (configuration not stated) was read as NPR1 antag inactive, FLuc inh inactive, SNCA expr inhib inactive, 3T3 cytotox inconclusive, HEK cytotox inconclusive and SNCA viab count inactive.
Screening FC(F)(F)c1cc(Nc2cnc3ccc(N4CCOCC4)nn23)ccc1Cl returned NPR1 antag inconclusive, FLuc inh inactive, SNCA expr inhib inactive, 3T3 cytotox inconclusive, HEK cytotox 79µM and SNCA viab count inactive.
Screening CN(C)C(=O)C1CN(C(=O)Nc2cc(F)cc(F)c2)CC12CCOCC2 (configuration not stated) returned NPR1 antag inactive, FLuc inh inactive, SNCA expr inhib inactive, 3T3 cytotox inconclusive, HEK cytotox inactive and SNCA viab count inactive.
For Cc1cc(CN2CCC3(CC2)CCN(C(=O)c2ccccn2)CC3CO)on1 (configuration not stated) the results were NPR1 antag inactive, FLuc inh inactive, SNCA expr inhib inactive, 3T3 cytotox inactive, HEK cytotox inactive and SNCA viab count inactive.
Screening CCN1c2cc(C(=O)Nc3cccc(F)c3)ccc2C(=O)N2CCCCCC21 (configuration not stated) returned NPR1 antag inactive, FLuc inh inactive, SNCA expr inhib inactive, 3T3 cytotox inconclusive, HEK cytotox inconclusive and SNCA viab count inconclusive.
Screening CC(=O)Nc1ccc(-c2ccc(=O)n3c2[C@@H]2C[C@@H](CN(S(=O)(=O)c4ccc(Cl)cc4)C2)C3)cc1 returned NPR1 antag inactive, FLuc inh inactive, SNCA expr inhib inactive, 3T3 cytotox inactive, HEK cytotox 14µM and SNCA viab count inactive.
Screening O=C(NCC1Cn2cccc2C(=O)N1Cc1cccnc1)c1n[nH]c(=O)c2ccccc12 (configuration not stated) returned NPR1 antag inactive, FLuc inh inactive, SNCA expr inhib inactive, 3T3 cytotox 40µM, HEK cytotox inactive and SNCA viab count inactive.
Screening CC(C)Oc1ccc(CN2CCC(CO)(CN3CCCC3)CC2)cc1Cl returned NPR1 antag inactive, FLuc inh inactive, SNCA expr inhib inactive, 3T3 cytotox 32µM, HEK cytotox 25µM and SNCA viab count inactive.
